VDR inhibitor – vitamin D3 receptor (human) inhibition; VDR-SRC2-3 peptide fluorescence polarization, 2 h; Potency, µM, for inactives: max response, negative = inhibition, usual class: inhibitors; 0.93% of 400,000 active; AID 504847; also: potency is read from the fitted curve at half-maximal effect; % is scaled to controls: 0 for no effect and ±100 for the full control effect
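The screen uses fluorescence polarization to detect compounds that interfere with recruitment of the SRC2-3 coactivator peptide to VDR; plates are read after 2 h at room temperature.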
PLK1 PBD inh – blocks phosphopeptide binding to human PLK1 polo-box domain; P53350; Plk1 PBD binding of FITC phosphopeptide, fluorescence polarization; Potency, µM, inactives show max response, negative = inhibition, usual class: inhibitors; 2.8% of 360,000 active; AID 720504; also: potency is read from the fitted curve at half-maximal effect; series mostly up to about 57 µM; % is scaled to controls: 0 for no effect and ±100 for the full control effect; nearly all actives have a fitted effect of over 65% in size
Target sequence (P53350 whole entry, looked up, the tested form may be a part): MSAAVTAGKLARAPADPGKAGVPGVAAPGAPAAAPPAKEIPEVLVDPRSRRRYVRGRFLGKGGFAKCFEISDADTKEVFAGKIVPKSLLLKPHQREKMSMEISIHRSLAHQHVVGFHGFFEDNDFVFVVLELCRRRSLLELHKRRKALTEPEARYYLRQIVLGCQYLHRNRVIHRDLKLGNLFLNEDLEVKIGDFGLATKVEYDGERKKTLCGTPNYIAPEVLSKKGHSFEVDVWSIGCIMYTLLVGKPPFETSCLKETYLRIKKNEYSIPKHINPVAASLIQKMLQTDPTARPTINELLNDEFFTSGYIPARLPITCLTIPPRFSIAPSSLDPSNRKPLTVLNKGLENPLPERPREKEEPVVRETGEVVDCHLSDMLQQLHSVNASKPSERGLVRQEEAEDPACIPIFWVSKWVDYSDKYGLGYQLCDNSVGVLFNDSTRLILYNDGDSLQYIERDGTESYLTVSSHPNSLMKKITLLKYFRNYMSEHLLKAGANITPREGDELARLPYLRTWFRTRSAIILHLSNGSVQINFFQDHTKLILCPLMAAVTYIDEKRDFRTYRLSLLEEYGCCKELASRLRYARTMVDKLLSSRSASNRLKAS
GALK inhibitor – galactokinase (human) inhibition. Potency, µM (titrated, usually from 57.5 µM), without a hit: at the highest dose activity change, negative = inhibition, actives largely listed as inhibitors. 0.007% of 270,000 active. Purified GALK, Kinase-Glo residual ATP luminescence; also: potency is read from the fitted curve at half-maximal effect; % is scaled to controls: 0 for no effect and ±100 for the full control effect
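Human GALK (5 nM) with 35 uM ATP and 100 uM galactose in 20 mM HEPES pH 8.0, 5 mM MgCl2, 60 mM NaCl, 1 mM DTT, 0.01% BSA. After 1 h at room temperature, leftover ATP was read by Kinase-Glo Plus luminescence.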
USP1-UAF1 inh – blocks the human USP1/UAF1 deubiquitinase complex | AID 743255 | 0.23% of 390,000 active | O94782 | recombinant USP1/UAF1, Ub-Rhodamine cleavage fluorescence | Potency, µM (titrated, usually from 57.1 µM), for the others: top-dose activity change, negative = inhibition, hits mostly inhibitors; also: potency is read from the fitted curve at half-maximal effect; % is scaled to controls: 0 for no effect and ±100 for the full control effect; nearly all actives have a fitted effect of over 60% in size
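Step one: compound is pinned into 1nM USP1/UAF1 in HEPES pH 7.8 buffer with TCEP. Step two: 15 min room-temperature incubation. Step three: Ub-Rho (150nM final) starts cleavage, tracked by fluorescence over six one-minute reads.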
USP2a block – inhibitors of human ubiquitin-specific protease USP2a | Potency, µM (doses to about 38.3 µM), for inactives: at the top dose activity change, negative = inhibition, actives largely listed as inhibitors | 0.01% of 330,000 active | O75604 | USP2 core, Ub-CHOP2 coupled fluorogenic reporter, 485/531;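 also: potency is read from the fitted curve at half-maximal effect; plate controls were DMSO wells for no effect and full inhibition by NEM control for full effect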
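USP2 core (10nM final) preincubated 30min RT with compound in 20mM Tris-HCl pH 8.0, 2mM CaCl2, 2mM beta-mercaptoethanol, 0.05% CHAPS; 25nM Ub-CHOP2 plus 25nM reporter substrate added, fluorescence (Ex485/Em531) read after 60min.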
Coupling enz – counter-screen for Giardia aldolase inhibitors: coupling enzyme system; coupling enzyme system counterscreen, AmpLite Red fluorescence; activity change, negative = inhibition, % at 58.2 µM, hits read low; 0.67% of 290,000 active; AID 2472; in the data active = activity change below about -30%; also: % is scaled to controls: 0 for no effect and ±100 for the full control effect
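Counterscreen lacking aldolase: glyceraldehyde-3-phosphate coupling-enzyme reagent preincubated 10 min at RT with compound (at 57.5 uM final), then substrate/coupling system with AmpLite Red added; fluorescence read at 525/598 nm after 20 min RT.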
VDR inh confirm – inhibits human vitamin D receptor, primary hit validation. AID 602199. VDR-coactivator inhibition assay, qHTS confirmation. 89% of 840 active. Potency, µM, usual class: inhibitors. shares compounds with VDR inhibitor; also: potency is read from the fitted curve at half-maximal effect
VDR FP – blocks human VDR-coactivator binding in fluorescein assay; shares compounds with VDR inhibitor; Potency, µM (top dose mostly 57.1 µM), without a hit: at the highest dose activity change, negative = inhibition, hits mostly inhibitors; VDR-coactivator binding, fluorescein fluorescence polarization; 48% of 840 active; also: potency is read from the fitted curve at half-maximal effect
VDR bla – VDR (human) inhibition, cell-based beta-lactamase validation. AID 602202. 23% of 840 active. VDR beta-lactamase reporter cells, FRET ratio; cells co-treated with VDR agonist LG190178. shares compounds with VDR inhibitor. Potency, µM (titrated, usually from 46.1 µM), inactives show at the highest dose activity change, negative = inhibition, hits mostly inhibitors; also: potency is read from the fitted curve at half-maximal effect; % is scaled to controls: 0 for no effect and ±100 for the full control effect
VDR cytotox – cell toxicity, VDR inhibitor hit counter-screen. 18% of 840 active. shares compounds with VDR inhibitor. cytotoxicity counter-screen, cell viability, qHTS. Potency, µM (top dose mostly 48.3 µM), inactives show at the highest dose activity change, negative = cytotoxicity, most hits filed as cytotoxic;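 also: potency is read from the fitted curve at half-maximal effect; plate controls were DMSO for no effect and high-concentration cycloheximide for full effect; nearly all actives have a fitted effect of over 75% in size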
* hit, by the source's call; ? = inconclusive; / = no result given; [ ] = remark or other dose. An excerpt weighted towards active compounds, which were near 3.2% of everything screened. Unless noted, calls follow the shape of the dose curve; as a rule, active = well fitted curve in the direction sought with a large enough effect; inconclusive = small, poorly fitted or top-dose-only effect, or another doubt; inactive = no such curve, though single readings can be large; an effect the other way counts as inactive or inconclusive.

SMILES	VDR inhibitor	PLK1 PBD inh	GALK inhibitor	USP1-UAF1 inh	USP2a block	Coupling enz	VDR inh confirm	VDR FP	VDR bla	VDR cytotox
O=[N+]([O-])/C=C/c1cn(Cc2ccc(F)cc2)c2ccccc12	20µM*	?	1%	-20%	-10%	0	6.7*	?	21µM*	?
CC1CCCC(NC(=O)c2ccc3c(c2)N(Cc2ccccc2)C(=O)CS3=O)C1C (stereo unspecified)	16%	-4%	0%	-13%	-1%	2	/	/	/	/
O=C(Oc1oc(-c2ccco2)nc1C=Nc1ccccc1)c1ccco1	28µM*	3µM*	1%	-2%	3%	0	6*	?	?	-10%
COCCCNC(=O)c1ccc2c3c(onc13)-c1ccccc1C2=O	35µM*	5.3µM*	1%	20µM*	8%	-32*	3.8*	?	?	?
CC(C)Nc1nc(-c2ccccc2CO)c2sccc2n1	/	-7%	/	/	/	/	/	/	/	/
O=C(O)/C=C/c1cnc[nH]1	-1%	-10%	-1%	14%	-1%	2	/	/	/	/
COCCNC(=O)C(c1ccco1)N(C(=O)Cn1nnc2ccccc21)c1ccc(C)cc1C (stereo unspecified)	7%	-7%	1%	-6%	-1%	-1	/	/	/	/
COc1ccc(SCC(Cc2ccccc2)N2CCN(CC(C)C)CCC2=O)cc1 (stereo unspecified)	?	/	/	/	/	6	7.9*	?	4%	23%
O=C(Oc1ccc(C(=S)N2CCOCC2)cc1)c1ccc([N+](=O)[O-])cc1[N+](=O)[O-]	4%	-6%	8%	-16%	3%	1	/	/	/	/
CC(C)Oc1ccc(C(=O)CCN2CCCCC2)cc1	?	?	-2%	-16%	1%	4	7.1*	3.2µM*	?	-19%
Clc1ccc(C[n+]2csc3ccccc32)cc1	50µM*	27µM*	/	-20%	2%	-1	15*	?	19%	4%
COC(=O)c1ccccc1NC(=O)c1nc(S(=O)(=O)Cc2ccccc2)ncc1Cl	?	?	-4%	-13%	1%	/	3.2*	3.2µM*	9.2µM*	21µM*
COc1ccc(CNC(=O)c2cc3sccc3n2Cc2ccc(F)cc2)cc1	-7%	/	/	-6%	/	/	/	/	/	/
COc1ccccc1-n1c(-c2ccccc2)n[nH]c1=S	2%	-6%	0%	-3%	2%	1	/	/	/	/
O=C(CCCSc1ccc(Cl)cc1)Nc1cc(S(=O)(=O)N2CCOCC2)ccc1O	?	3.4µM*	/	-11%	1%	/	4*	3.2µM*	-6%	-9%
O=C(Oc1oc(-c2ccco2)nc1C=Nc1ccccc1)c1ccoc1	50µM*	4.7µM*	10%	-4%	-1%	-3	?	?	?	?
CCOC(=O)C1CCN(C(=O)c2[nH]c3ccc(OC)cc3c2C)CC1	0%	5%	5%	0%	1%	0	/	/	/	/
CCCOc1ccc(C(=O)CCNC(Cc2c[nH]c3ccccc23)C(=O)O)cc1 (stereo unspecified)	45µM*	5.3µM*	/	-13%	1%	4	19*	?	12%	?
CN1CCN(c2ccc(NC(=S)NC(=O)c3cccc4ccccc34)cc2)CC1	-19%	-15%	6%	-25%	-4%	-1	/	/	/	/
CC(C)Cc1nc(SCC(=O)NCC2CCCO2)c2c(=O)n(C)c(=O)n(C)c2n1 (stereo unspecified)	0%	-7%	1%	-31%	2%	-2	/	/	/	/
Nc1cccc2c1C(=O)N(C(=O)/C=C/c1cccc(Br)c1)C2=O	40µM*	?	-13%	?	-1%	4	9.5*	4.5µM*	-20%	15%
CC1CCC(NC(=O)CCn2ccc3cc(S(=O)(=O)N4CCCC4)ccc32)CC1 (stereo unspecified)	-21%	?	6%	-2%	0%	-1	/	/	/	/
C=CCOC(=O)C1C(=O)CC(C)(O)C(C(=O)OCC=C)C1c1ccc(N(C)C)cc1 (stereo unspecified)	7%	-12%	0%	-10%	0%	-1	/	/	/	/
COc1cc2[nH]c(=S)nc(NCc3ccc(C)cc3)c2cc1OC	-6%	-15%	4%	-20%	3%	3	/	/	/	/
CS(=O)(=O)c1ccc(S(=O)CC(=O)Oc2ccc(Cl)cc2)c([N+](=O)[O-])c1 (stereo unspecified)	3.5µM*	3µM*	-1%	-21%	-6%	-27	2.5*	1.6µM*	18µM*	?
SMILES	VDR inhibitor	PLK1 PBD inh	GALK inhibitor	USP1-UAF1 inh	USP2a block	Coupling enz	VDR inh confirm	VDR FP	VDR bla	VDR cytotox
CSc1ncc(C(=O)NCc2ccc(C)cc2)c(C)n1	10%	/	/	-2%	/	/	/	/	/	/
CSc1nnc(NC(=O)c2nc(S(=O)(=O)Cc3cccc(C)c3)ncc2Cl)s1	14µM*	?	-11%	-7%	2%	/	4.2*	?	5.8µM*	16µM*
c1ccc(OCc2nn3c(Cn4nnc5ccccc54)nnc3s2)cc1	?	12µM*	1%	-3%	-4%	3	22*	8.9µM*	2%	-14%
CSc1nnc(NC(=O)c2nc(S(=O)(=O)Cc3ccccc3F)ncc2Cl)s1	20µM*	?	0%	-12%	-1%	2	6*	7.9µM*	7.3µM*	11µM*
Cc1ccc(S(=O)(=O)n2cnc3cc([N+](=O)[O-])ccc32)cc1C	2%	-12%	-5%	-6%	1%	-1	/	/	/	/
CN(C)C(=C(C#N)C#N)N1CCN(c2ccc(Cl)c(Cl)c2)CC1	-18%	1%	0%	-21%	0%	0	/	/	/	/
O=C(Nc1ccccc1)c1nc(S(=O)(=O)Cc2ccccc2F)ncc1Cl	/	/	/	/	/	/	2.5*	2.5µM*	3.3µM*	13µM*
COC(=O)CSc1nc2nc(-c3cccs3)cc(C(F)(F)F)c2c(=O)[nH]1	20%	-8%	-1%	-21%	-6%	3	/	/	/	/

Source: PubChem BioAssay
